# Measured values taken from the supplement of paper PMC13380429.
# Where a name gives a salt, the structure may show the parent alone. Values without a mark were called inactive.
# Test system: Vero E6 infected with SARS-CoV-2
# Assay: inhibition of SARS-CoV-2 cytopathic effect; higher = more antiviral protection, active = above 15
# Details: 48 h
SMILES,inhibition of SARS-CoV-2 cytopathic effect (1 nM),inhibition of SARS-CoV-2 cytopathic effect (8.33 nM),inhibition of SARS-CoV-2 cytopathic effect (100 nM),inhibition of SARS-CoV-2 cytopathic effect (833.33 nM),inhibition of SARS-CoV-2 cytopathic effect (10000 nM)
CCOc1ccc(Cc2nccc3cc(OCC)c(OCC)cc23)cc1OCC [ethaverine],-8.51%,-11.9%,-9.06%,-7.91%,-8.28%
Oc1ccc(OC2CCCCO2)cc1 (stereo not given) [deoxyarbutin],-1.9%,-1.93%,-0.6%,0.9%,-0.71%
O=c1cccc2n1C[C@@H]1CNC[C@H]2C1 [cytisine],1.86%,0.43%,-2.65%,-1.32%,-2.16%
O=C(NCc1ccccc1)c1csc(Nc2ccncn2)n1 [thiazovivin],-2.48%,1.22%,-1.94%,-2%,-11.5%
CC1(CN)Cc2ccccc2C1,4.53%,-3.63%,-3.31%,1.99%,-3.29%
COc1cc2c(cc1OC(C)C)[C@H](c1ccc(Cl)cc1)N(c1ccc(N(C)C[C@H]3CC[C@H](N4CCN(C)C(=O)C4)CC3)cc1)C(=O)C2,-0.21%,1.25%,2.45%,2.4%,2.39%
CC(=O)N1CCC(NC(=O)c2ccc(F)cc2)CC1,-1.4%,-1.44%,0.95%,0.58%,0.98%
CC(C)(C)c1ccc(S(=O)(=O)/C=C/C#N)cc1,2.15%,0.27%,0.24%,5.32%,-2.36%
CC(C)N(CCC(=O)c1ccc2ccccc2c1)Cc1ccccc1,0.32%,-1.41%,1.13%,3.16%,3.92%
CC(=O)Oc1cc(C(F)(F)F)ccc1C(=O)O [triflusal],-0.9%,-0.53%,-1.38%,0.3%,4.74%
COc1cc(OC2CCN(C)CC2)ccc1Nc1ncc2c(n1)n(C1CCCC1)c(=O)n2C,1.63%,2.01%,-2.6%,0.1%,11.1%
OC[C@H]1O[C@H](O[C@]2(CCl)O[C@H](CCl)[C@@H](O)[C@@H]2O)[C@H](O)[C@@H](O)[C@H]1Cl [sucralose],0.95%,0.58%,0.66%,-0.54%,-0.48%
C[C@@H]1CN([C@H]2CC[C@](C#N)(c3ccc(F)cc3)CC2)CC[C@]1(C(=O)O)c1ccccc1 [levocabastine],1.53%,0.57%,-0.86%,1.81%,-0.71%
O=C(CO)[C@@H](O)[C@@H](O)[C@H](O)CO [tagatose],-1.77%,-0.71%,-0.15%,-0.41%,0.74%
O=C1C[C@@H]2OCC=C3CN4CC[C@]56c7ccccc7N1[C@H]5[C@H]2[C@H]3C[C@H]46 [strychnine],-0.53%,0.64%,5.93%,3.93%,1.26%
CN(C)CCOc1ccc(/C(=C(/CCCl)c2ccccc2)c2ccccc2)cc1 [Toremifene citrate],0.8%,0.55%,-0.55%,0.65%,3.86%
CO[C@H]1C[C@@H]2CC[C@@H](C)[C@@](O)(O2)C(=O)C(=O)N2CCCC[C@H]2C(=O)O[C@H]([C@H](C)C[C@@H]2CC[C@H](n3cnnn3)[C@H](OC)C2)CC(=O)[C@H](C)/C=C(\C)[C@@H](O)[C@@H](OC)C(=O)[C@H](C)C[C@H](C)/C=C/C=C/C=C/1C [zotarolimus],-1.51%,-2.41%,-1.68%,-2.21%,1.71%
C[C@H]1[C@H](OC(=O)CCC(=O)O)O[C@@H]2O[C@@]3(C)CC[C@H]4[C@H](C)CC[C@@H]1[C@@]24OO3 [artesunate],-1.31%,-0.87%,1.57%,-1.37%,-11.7%
NC(=O)c1ccc2[nH]ccc2c1,-2.02%,0.22%,0.99%,0.03%,3.72%

SMILES,inhibition of SARS-CoV-2 cytopathic effect (1 nM),inhibition of SARS-CoV-2 cytopathic effect (8.33 nM),inhibition of SARS-CoV-2 cytopathic effect (100 nM),inhibition of SARS-CoV-2 cytopathic effect (833.33 nM),inhibition of SARS-CoV-2 cytopathic effect (10000 nM)
CC(C)Oc1ccc(-c2nc(-c3cccc4c3CC[C@@H]4NCCO)no2)cc1C#N [ozanimod],-1.23%,-0.27%,2.87%,0.63%,59.2% (active)
Cc1cc(C(=O)Nc2cc(Oc3ccc4nc(NC(=O)C5CC5)cn4n3)ccc2C)n(C)n1,-0.96%,-3.26%,-4.84%,-7.63%,-4.87%
CCCC1(CCC)CCC2(CCN(CCCN(CC)CC)C2)CC1 [atiprimod],-0.73%,0.69%,0.76%,-4.7%,-26.6%
C=C(C)[C@@H]1CC[C@]2(C(=O)O)CC[C@]3(C)[C@H](CC[C@@H]4[C@@]5(C)CC[C@H](OC(=O)CC(C)(C)C(=O)O)C(C)(C)[C@@H]5CC[C@]43C)[C@@H]12 [bevirimat-dimeglumine],-1.52%,0.9%,2.72%,0.6%,-0.27%
CO[C@@]1(NC(=O)CSCC#N)C(=O)N2C(C(=O)O)=C(CSc3nnnn3C)CS[C@@H]21 [cefmetazole],1.84%,1.39%,1.15%,2.93%,2.49%
CCc1ccc(C(=O)C(C)CN2CCCCC2)cc1 (stereo not given) [eperisone],0.14%,2.24%,3.36%,4.7%,2.77%
O=C(NC[C@H](O)CO)c1ccncc1Nc1ccc(I)cc1F,-1.62%,-4.02%,-9.84%,-13.5%,-14.7%
Nc1ncnc2nc(-c3ccc(N4CCOCC4)nc3)cc(-c3cccc(Br)c3)c12,-0.77%,-1.24%,-5%,-0.05%,-1.01%
CCCOc1ccc2c(c1)CC[C@@H]1[C@@H]2CC[C@]2(C)[C@@H](OC)CC[C@@H]12 [promestriene],-1.76%,-1.33%,-0.65%,-2.33%,-2.79%
CC(C)C(=O)Nc1ncc(-c2cc(C(F)F)nn2-c2c(Cl)cccc2Cl)s1,0.32%,2.58%,-0.32%,-2.46%,-5.83%
CC(=O)Oc1ccccc1C(=O)Oc1ccccc1C(=O)O [acetylsalicylsalicylic-acid],-1.51%,0.51%,2.44%,-0.27%,1.17%
CNCc1ccc(C)c(NC(=O)c2ccc(Nc3nc(-c4ccccc4)c4ccccc4n3)cc2)c1,-4.56%,-2.52%,-1.92%,-1.96%,61.3% (active)
COc1cc2c(cc1OC)CC(=O)N(CCCN(C)C[C@H]1Cc3cc(OC)c(OC)cc31)CC2 [ivabradine],-0.16%,-0.37%,-0.32%,-1.75%,-1.11%
CN1C[C@@H]2CN(c3ccc(-c4ccccc4)nn3)C[C@@H]2C1,1.02%,-1.9%,0.67%,0.54%,-3.37%
Clc1cccc2c1CN(C1=NCCN1)C2,1.97%,3.31%,3.22%,2.65%,-2.32%
Cc1c(-c2ccc(O)cc2)n(Cc2ccc(OCCN3CCCCCC3)cc2)c2ccc(O)cc12 [bazedoxifene],-2%,-3.97%,-2.44%,-5.76%,48.9% (active)
N[C@@H](Cc1ccc(Cl)cc1)C(=O)O (racemic) [fenclonine-(+/-)],1.09%,0.73%,0.7%,4.29%,3%
O=C(OC[C@H]1O[C@@H](OC(=O)c2cc(O)c(O)c(OC(=O)c3cc(O)c(O)c(O)c3)c2)[C@H](OC(=O)c2cc(O)c(O)c(OC(=O)c3cc(O)c(O)c(O)c3)c2)[C@@H](OC(=O)c2cc(O)c(O)c(OC(=O)c3cc(O)c(O)c(O)c3)c2)[C@@H]1OC(=O)c1cc(O)c(O)c(OC(=O)c2cc(O)c(O)c(O)c2)c1)c1cc(O)c(O)c(OC(=O)c2cc(O)c(O)c(O)c2)c1 [tannic-acid],-0.39%,0.91%,-0.77%,-3.86%,-6.77%
